Tau filament bind – tau filament binding; P10636; recombinant tau filaments, thioflavin S fluorescence, 15 h; filaments grown with octadecylsulfate alongside compound; Potency, µM (doses to about 57.1 µM); 2% of 71,000 active; AID 596;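 note: actives lower thioflavin S fluorescence by blocking filaments or displacing dye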
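Recombinant tau protein (human, 1 uM final) plus 30 uM ODS in HEPES pH 7.4 with NaCl, DTT and thioflavine S. Compound present from the start; fluorescence at 510 nm after 15 h, 37 C.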
15-hLO-2 inh – blocks human 15-lipoxygenase 2 activity; purified 15hLO-2, xylenol orange hydroperoxide absorbance; Potency, µM (top dose mostly 57.1 µM), actives largely listed as inhibitors; 0.56% of 110,000 active; AID 881; note: nearly all actives have a fitted effect of over 60% in size
Target sequence (O15296 whole entry, looked up): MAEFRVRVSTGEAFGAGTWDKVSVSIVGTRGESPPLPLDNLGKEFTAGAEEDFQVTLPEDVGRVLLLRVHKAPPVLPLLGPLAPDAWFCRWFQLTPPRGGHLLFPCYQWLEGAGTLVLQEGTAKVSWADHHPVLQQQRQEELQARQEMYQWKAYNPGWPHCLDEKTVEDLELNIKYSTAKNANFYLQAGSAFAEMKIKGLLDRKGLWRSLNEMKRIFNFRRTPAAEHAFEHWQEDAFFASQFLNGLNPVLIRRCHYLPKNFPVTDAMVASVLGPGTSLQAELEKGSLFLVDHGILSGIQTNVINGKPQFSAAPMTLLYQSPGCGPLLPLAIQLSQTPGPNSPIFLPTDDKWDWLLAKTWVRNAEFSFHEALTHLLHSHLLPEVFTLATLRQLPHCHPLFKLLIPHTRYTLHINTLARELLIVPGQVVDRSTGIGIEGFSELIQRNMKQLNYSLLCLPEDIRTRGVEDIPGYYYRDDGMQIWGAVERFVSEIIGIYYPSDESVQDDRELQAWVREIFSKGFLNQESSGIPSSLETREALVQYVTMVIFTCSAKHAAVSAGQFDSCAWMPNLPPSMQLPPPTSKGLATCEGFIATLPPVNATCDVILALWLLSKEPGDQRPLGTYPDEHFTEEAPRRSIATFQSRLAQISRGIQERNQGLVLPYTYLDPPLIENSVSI
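Read-out: hydroperoxide product oxidises ferrous iron, measured as xylenol orange complex via the 573-to-405 nm absorbance ratio after 30 min. Reaction: 50 nM enzyme, 15 min compound preincubation, 45 uM arachidonic acid, 90 min RT, Hepes pH 7.5 with Triton X-100.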
Ub-GFP proteasome – inhibits proteasome, raising ubiquitin-GFP reporter fluorescence. Ubiquitin-GFP reporter cells, proteasome inhibition, GFP fluorescence; response scale: untreated = 0%, 10 µM MG-132 = 100%. Potency, µM (top dose mostly 45.9 µM), actives largely listed as activators. 67,000 tested, under 10 active; active = well fitted activation curve with a large enough effect, not every such curve was filed as active; inconclusive = small, poorly fitted or top-dose-only effect, or another doubt; inactive = no such curve, though single readings can be large or run the other way
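Proteasome blockade was scored as a rise in GFP-expressing U2OS cells carrying a ubiquitin(G76V)-GFP construct, imaged after 4 hr compound treatment at 37 °C across a 46 uM–2.9 nM series.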
ALOX15 inhib – 15-hLO (ALOX15) enzyme inhibition; 1.4% of 74,000 active; AID 887; P16050; purified 15hLO-1, xylenol orange hydroperoxide absorbance; Potency, µM (series often up to 57.1 µM), actives largely listed as inhibitors; note: nearly all actives have a fitted effect of over 55% in size
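Purified human 15hLO-1 (40 nM) in 25 mM Hepes pH 7.5, 0.01% Triton X-100, preincubated 15 min RT with compound, then 50 uM arachidonic acid for 6 min. Hydroperoxide read by ferrous/xylenol orange, 30 min; 573/405 nm absorbance ratio gave progress.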
Epigenetic mod – derepresses silenced GFP locus in mouse C127i cells | mouse C127i GFP locus derepression, cytometry, 30 h | AID 597 | Potency, µM (series often up to 46.1 µM) | 0.09% of 68,000 active
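Murine C127i mammary cells carrying a silenced, stably integrated CMV-driven GFP reporter were treated with compound for 30 hours at 37 C. After PBS washes, GFP-positive cells were counted by laser-scanning microplate cytometry.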
HBB splice mod – alters splicing of the hemoglobin beta chain | HBB splicing reporter cell assay, activation; EGFP reporter with mutant IVS2-654 intron; response scale: normalised to 500 nM splice-correcting PNA | Potency, µM (highest dose often 46.1 µM), actives largely listed as activators | 0.06% of 65,000 active | AID 925
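HeLa cells stably expressing EGFP interrupted by mutant beta-globin intron 2 (IVS2-654), 500/well in 2% FCS. Treated with compound for 2 days at 37C. Splicing correction scored as total well GFP intensity (488 nm excitation, 500-520 nm emission); 500 nM antisense PNA served as control.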
A number is an active result; 0 = inactive; ? = inconclusive; - = no result given; ! = repeats disagree; [ ] = remark or other dose. Rows were chosen to be rich in hits. Some 2.3% of all compounds tested hit in one or more screens of this group. Unless noted, calls come from the whole dose curve; as a rule, active = well fitted curve in the direction sought with a large enough effect; inconclusive = small, poorly fitted or top-dose-only effect, or another doubt; inactive = no such curve, though single readings can be large; an effect the other way counts as inactive or inconclusive.

SMILES | Tau filament bind | 15-hLO-2 inh | Ub-GFP proteasome | ALOX15 inhib | Epigenetic mod | HBB splice mod
O=C(Nc1cccc(N2CCCC2)c1)c1cccs1 | 12.6µM | 0 | 0 | ? | 0 | 0
N#C[C@@H](Cc1ccc(O)c(O)c1)C(=O)N1CCc2ccccc21 | 0 | ? | 0 | 0.631µM | 0 | 0
O=C(O)C1(C(=O)O)CCN(S(=O)(=O)c2ccccc2)CC1 | 0[11.4 µM] | 0[11.4 µM] | 0[9.17 µM] | 0[11.4 µM] | 0[9.22 µM] | 0[9.22 µM]
C[C@@H]1C[C@@H]2[C@H]3CCC4=CC(=O)C=C[C@]4(C)[C@]3(Cl)[C@@H](O)C[C@@]2(C)[C@@]1(O)C(=O)CO | 0 | 0 | 0 | 0 | 0 | 0
O=C1CC(Nc2ccc(N3CCOCC3)cc2)C(=O)N1c1cccc(C(F)(F)F)c1 (centres undefined) | 0 | 20µM | 0 | ? | - | 0
O=C(O)c1cc(C(=O)O)nc(C(=O)O)c1 | 0[11.4 µM] | 0[11.4 µM] | 0[9.17 µM] | 0[11.4 µM] | 0[9.22 µM] | 0[9.22 µM]
CC(C)COC(=O)C(C#N)c1nc2ccccc2nc1N1CCN(Cc2ccc3c(c2)OCO3)CC1 (centres undefined) | 2µM | 0 | 0 | 0 | 0 | 0[1.84 µM]
Cc1noc(C)c1-c1ccc2ncnc(N(C)Cc3ccco3)c2c1 | 0 | 0 | 0 | 0 | 0[9.22 µM] | 0
CC1(C(=O)Nc2nccs2)Cc2ccccc2C(=O)O1 (centres undefined) | 13µM | 0 | 0 | ? | 0 | 0
N#CCCn1c(=O)c(-c2ccc(F)cc2)nc2cnc(Oc3ccccc3)nc21 | 0 | 0 | 0 | 0 | 0[9.22 µM] | 0
Oc1c(CN2CCCCC2)cc(COCc2ccccc2)c2cccnc12 | 0 | 0 | 0 | 0 | 0 | 0
CC(=O)CC1OC(=O)C(Br)=C1NCc1ccccc1 (centres undefined) | 0 | 0 | 0 | 0 | 13µM | 0
C[C@@H](CN1CCC(Cc2ccccc2)CC1)[C@H](O)c1ccc(O)cc1 | 0 | 0 | 0 | 0 | 0 | 0
NC(=S)NCCC[C@@H](N)C(=O)O | 0 | 0 | 0 | 0 | 0 | 0
O=c1ccc2ccc(O)c(O)c2o1 | 0 | ? | 0 | 25µM | 0 | 0
N#Cc1nc(-c2ccc(F)cc2)oc1NCc1cccc2c1OCO2 | 0 | - | 0 | 13µM | 0 | 0
CN(C)c1ccc(N=c2sc3ccccc3n2C)cc1 | - | 7.94µM | - | - | - | -
O=C(O)CSCCc1ccccc1 | 0[11.4 µM] | 0[11.4 µM] | 0[9.17 µM] | 0[11.4 µM] | 0[9.22 µM] | 0[9.22 µM]
COc1ccc(N2CCC(CNS(=O)(=O)c3cccc(C(F)(F)F)c3)C2)cc1 (centres undefined) | 1.26µM | 0[2.29 µM] | 0 | 0.794µM | 0 | 0
COCc1cc(CN2CCCC2)c(O)c2ncccc12 | 0 | 0 | 0 | 2.5µM | ? | 0
CCOC(=O)CSc1nc2cc(C)cc(C)c2cc1C#N | 0 | 0 | 0 | 0 | 0 | 0
Nc1cccc(NC(=O)c2cccs2)c1 | 0 | 0 | 0 | 0 | 0 | 0
O=C(Nc1cccc2ccccc12)N1CCN(Cc2ccccc2)CC1 | 0 | 0 | 0 | 0.63µM | 0 | 0
COc1ccccc1CNc1ncnc2ccc(-c3ccc(N(C)C)cc3)cc12 | 2µM | 0 | 0 | 0 | 0[9.22 µM] | ?
COC(=O)C(C#N)c1nc2ccccc2nc1N1CCN(Cc2ccc3c(c2)OCO3)CC1 (centres undefined) | 13µM | 0 | 0 | 0 | ? | 0
SMILES | Tau filament bind | 15-hLO-2 inh | Ub-GFP proteasome | ALOX15 inhib | Epigenetic mod | HBB splice mod
O=S(=O)(c1ccc2oc3ccccc3c2c1)N1CCOCC1 | - | 0 | - | - | - | -
Cc1cc2c(ccc3[nH]onc32)n1 | 0 | 0 | 0 | 20µM | 0 | 0
C=CCn1c2ccccc2c2nnc(SCCCn3c(=O)[nH]c4ccccc43)nc21 | 3.16µM | 0 | 0 | 15.8µM | 0 | 0
O=C(Nc1ccc(Cl)cc1C(=O)Nc1ccccn1)c1ccco1 | 0 | 0 | 0 | 0.16µM | 0 | -
COC(=O)c1ccccc1NC(=O)CSc1nnnn1-c1ccc(C)cc1C | 10µM | 0 | 0 | ? | 0 | 0
CS(=O)(=O)Nc1ccc(Nc2c3ccccc3nc3ccccc23)cc1 | 1.6µM | ? | 0[9.17 µM] | 0[11.4 µM] | 0[9.22 µM] | 0[9.22 µM]
COc1ccc(-c2cc(C(=O)N/N=C\c3cc(OC)c(OC)c(OC)c3)[nH]n2)cc1 | - | - | - | 0 | - | -
O=C(Nc1cccc2ccccc12)N1CC=C(c2ccccc2)CC1 | - | 0 | - | - | - | -
N#CC1=C2SCN(Cc3ccccc3)CN2C(=O)CC1c1ccc2c(c1)OCO2 (centres undefined) | 0 | ? | 0 | 13µM | 0 | 0[0.369 µM]
O=C(CSc1ncn(-c2ccccc2)n1)Nc1ccc(Br)cn1 | 0 | ? | 0 | 20µM | 0 | 0
CCOC(=O)Cc1csc(-n2sc3ccccc3c2=O)n1 | 0 | 1.3µM | 0 | 0.2µM | 0 | 0
O=C(Nc1ccc2c(c1)OCO2)c1cc2ncc(Br)cn2n1 | 25µM | 0 | 0 | 0 | 0 | 0
O=S(=O)(c1cccc(C(F)(F)F)c1)N1c2ccccc2-n2cccc2[C@H]1c1cccnc1 | 0[11.4 µM] | 0[11.4 µM] | 0[9.17 µM] | 0[11.4 µM] | 0[9.22 µM] | 0[9.22 µM]
COc1cccc(Cn2c(=O)cnc3cnc(Nc4ccccc4)nc32)c1 | 0 | ? | ? | 0 | 0[9.22 µM] | ?
Cc1cc(=O)oc2cc(O[C@@H]3O[C@H](C(=O)O)[C@@H](O)[C@H](O)[C@H]3O)ccc12 | - | 0 | - | 0 | - | -

Assay outcomes (PubChem)
